Here are results for 41 compounds from PubChem BioAssay (NCATS).

The target in test [1] is Calcium and integrin-binding protein 1 (Homo sapiens) (UniProt Q99828). In words: Primary qHTS for Identification of Calcium Integrin Binding Protein 1 (CIB1) Competitor (AID 1508620). Also: top concentration of the series differs between compounds. The note with it: CIB1-GST / FITC-alphaIIb peptide fluorescence polarization; series mostly up to 57.7 µM. In short, it runs like this: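 Fluorescence polarization competition: GST-tagged CIB1 (1 uM final) preincubated with compound 15 min at room temperature, then FITC-labelled alphaIIb peptide (100 nM final) added. After 15 min at room temperature, polarization read at Ex 480/Em 540.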
(In general: In qHTS, concentration-response curves come from the screen itself.)

Test [2] in a line: Primary qHTS for small molecule stabilizers of the endoplasmic reticulum resident proteome: Secreted ER Calcium Modulated Protein (SERCaMP) assay (AID 1508630). The conditions noted are these: SH-SY5Y GLuc-SERCaMP (Gaussia luciferase released on ER calcium loss) secretion, thapsigargin, luminescence; series mostly up to 38.4 µM. In short, it runs like this:
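GLuc-SERCaMP-expressing SH-SY5Y cells, pretreated 16 h with compound, are challenged with thapsigargin to empty ER calcium stores; after 4 h, coelenterazine is added directly to the medium and luminescence is imaged.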

Test [3] in a line: A High-Content qHTS Against Drug Library for the Identification of Small Molecules that Inhibit DYT1 Early Onset Primary Dystonia-Associated Cell Pathology (AID 1645839; calls by dose curve; also: potency is read from the fitted curve at half-maximal effect). The conditions noted are these: HEK293 Flp-In EGFP-delE TorsinA, punctate imaging, 48 h; series mostly up to 46.1 µM. In short, it runs like this: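 Flp-In T-REx 293 cells with tetracycline-inducible EGFP-delE hTOR1A (WT EGFP-hTOR1A as reference), 800 cells/well; compound added with tetracycline, 48 h at 37 C. Fixed, permeabilized cells imaged; %pathology (punctate TorsinA) primary, cell count counterscreen.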

In test [4] the target is Cytochrome P450 2D6 (Homo sapiens) (UniProt P10635). Nature of the test: Cytochrome P450 family 2 subfamily D member 6 (CYP2D6) small molecule antagonists: luciferase biochemical (cell-free) qHTS assay (AID 1645840; active = well fitted curve in the direction sought with a large enough effect in the repeat runs; an effect the other way counts as inactive or inconclusive; also: nearly all actives have a fitted effect of over 55% in size; also: potency is read from the fitted curve at half-maximal effect). The conditions noted are these: P450-Glo CYP2D6 enzyme, luciferin luminescence, 1 h; series mostly up to 57.4 µM. An outline of the steps:
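P450-Glo luminescent screen: recombinant CYP2D6 enzyme–proluciferin substrate mix preincubated with compound 10 min at room temperature, then NADPH regeneration added for 1 h at room temperature. Detection reagent added for 20 min; luciferin light read as relative luminescence units.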

The target in test [5] is Cytochrome P450 2C9 (Homo sapiens) (UniProt P11712). In words: Cytochrome P450 family 2 subfamily C member 9 (CYP2C9) small molecule antagonists: luciferase biochemical (cell-free) qHTS assay (AID 1645842; active = well fitted curve in the direction sought with a large enough effect in the repeat runs; an effect the other way counts as inactive or inconclusive; also: nearly all actives have a fitted effect of over 55% in size; also: potency is read from the fitted curve at half-maximal effect). The note with it: P450-Glo CYP2C9 enzyme assay, luciferin luminescence; series mostly up to 57.4 µM. In short, it runs like this:
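Luminescence, after 20 min with luciferin detection reagent, reflected CYP2C9 turnover during a 1 h NADPH-driven reaction at 37C. Enzyme-substrate mix contained 0.4% bovine serum albumin and was preincubated with compound 10 min at room temperature.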

Records with an inconclusive call do not appear. Calls of active or inactive are those of the source. Unless noted, calls follow the shape of the dose curve; as a rule, active = well fitted curve in the direction sought with a large enough effect; inconclusive = small, poorly fitted or top-dose-only effect, or another doubt; inactive = no such curve, though single readings can be large; an effect the other way counts as inactive or inconclusive.

Sequence of Calcium and integrin-binding protein 1 (Homo sapiens) (Q99828 whole entry, looked up): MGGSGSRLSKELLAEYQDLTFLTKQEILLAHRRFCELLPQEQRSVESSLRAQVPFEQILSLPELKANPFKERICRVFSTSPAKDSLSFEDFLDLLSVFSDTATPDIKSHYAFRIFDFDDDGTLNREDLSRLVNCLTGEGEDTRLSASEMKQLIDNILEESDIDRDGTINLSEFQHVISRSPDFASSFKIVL
Sequence of Cytochrome P450 2D6 (Homo sapiens) (P10635 whole entry, looked up): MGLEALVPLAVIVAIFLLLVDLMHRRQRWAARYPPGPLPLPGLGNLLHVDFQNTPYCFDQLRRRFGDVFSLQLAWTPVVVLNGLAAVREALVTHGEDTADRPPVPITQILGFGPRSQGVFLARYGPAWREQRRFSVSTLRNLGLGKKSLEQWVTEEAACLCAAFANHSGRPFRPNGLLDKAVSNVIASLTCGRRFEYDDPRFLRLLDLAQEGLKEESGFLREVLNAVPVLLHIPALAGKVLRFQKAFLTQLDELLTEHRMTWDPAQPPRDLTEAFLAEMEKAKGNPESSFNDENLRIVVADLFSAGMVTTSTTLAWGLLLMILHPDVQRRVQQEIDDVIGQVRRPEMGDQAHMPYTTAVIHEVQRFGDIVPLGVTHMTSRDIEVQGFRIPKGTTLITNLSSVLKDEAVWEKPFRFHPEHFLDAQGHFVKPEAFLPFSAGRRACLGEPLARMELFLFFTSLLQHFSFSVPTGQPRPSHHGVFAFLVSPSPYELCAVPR
Sequence of Cytochrome P450 2C9 (Homo sapiens) (P11712 whole entry, looked up): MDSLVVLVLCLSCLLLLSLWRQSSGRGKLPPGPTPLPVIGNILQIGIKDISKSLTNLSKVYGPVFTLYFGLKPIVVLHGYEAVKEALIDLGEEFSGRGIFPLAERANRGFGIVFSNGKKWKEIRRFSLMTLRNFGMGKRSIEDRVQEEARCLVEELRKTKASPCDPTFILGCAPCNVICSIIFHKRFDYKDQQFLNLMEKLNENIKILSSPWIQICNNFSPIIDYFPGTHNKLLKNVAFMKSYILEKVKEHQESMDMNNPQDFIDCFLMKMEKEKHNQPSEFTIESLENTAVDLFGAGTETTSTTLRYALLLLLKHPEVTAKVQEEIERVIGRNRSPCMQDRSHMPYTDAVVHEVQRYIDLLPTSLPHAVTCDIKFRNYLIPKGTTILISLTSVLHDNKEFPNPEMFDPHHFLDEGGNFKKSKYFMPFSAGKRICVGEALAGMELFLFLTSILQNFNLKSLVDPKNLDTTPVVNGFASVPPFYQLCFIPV

On to `Clc1ccc(Cn2c(CN3CCCC3)nc3ccccc32)cc1`, for which the Potency result in test [1], in test [2] and in test [3] was “inactive” in each case. The Potency in test [4] is 0.309 µM (active); in test [5], 12.3 µM (active).
Turning to `Oc1ccc(C2=Cc3ccc(O)cc3OC2)cc1`, the Potency entry in test [1] and in test [2] was “inactive” in each case.
`CCCNC(=O)NS(=O)(=O)c1ccc(Cl)cc1`: the Potency entry in test [1], in test [2], in test [3] and in test [4] was “inactive” throughout.
Take `CN1[C@@H]2CCC[C@@H]1CC(NC(=O)c1nn(C)c3ccccc13)C2` (some centres not stated): the Potency entry in test [1] and in test [2] was “inactive” each time.
For `CC[C@@H]1C=C(C)C[C@H](C)C[C@H](OC)[C@H]2O[C@@](O)(C(=O)C(=O)N3CCCC[C@@H]3C(=O)O[C@H](C(C)=C[C@@H]3CC[C@H](Cl)[C@H](OC)C3)[C@H](C)[C@@H](O)CC1=O)[C@H](C)C[C@H]2OC`, the Potency result in test [1] and in test [2] was “inactive” in each case.
With `CO[C@H]1C=CC=C(C)C(=O)NC2=CC(=O)C(NCCN(C)C)=C(C[C@@H](C)C[C@H](OC)[C@@H](O)[C@@H](C)C=C(C)[C@@H]1OC(N)=O)C2=O`, the Potency entry in test [1] and in test [2] was “inactive” throughout.
For `c1ccc2c(Cc3c[nH]c4ccccc34)c[nH]c2c1`, the Potency entry in test [1] and in test [2] was “inactive” throughout.
On to `CNC(=O)c1ccccc1Sc1ccc2c(C=Cc3ccccn3)n[nH]c2c1`, for which the Potency entry in test [1] and in test [2] was “inactive” throughout.
As for `COC(=O)N[C@H](C(=O)N1CCC[C@@H]1c1ncc(-c2ccc(-c3ccc(-c4cnc([C@@H]5CCCN5C(=O)[C@@H](NC(=O)OC)C(C)C)[nH]4)cc3)cc2)[nH]1)C(C)C`, the Potency entry in test [1] and in test [2] was “inactive” throughout.
As to `CC(C)(C)OC(=O)N[C@H]1CCCCCC=C[C@@H]2C[C@@]2(C(=O)NS(=O)(=O)C2CC2)NC(=O)[C@@H]2C[C@@H](OC(=O)N3Cc4cccc(F)c4C3)CN2C1=O`, the Potency entry in test [1] and in test [2] was “inactive” in each case.
Regarding `COCCCCC(=NOCCN)c1ccc(C(F)(F)F)cc1`, the Potency entry in test [1] and in test [2] was “inactive” each time.
Take `O=C(NOCC(O)CO)c1cc(Br)c(F)c(F)c1Nc1ccc(I)cc1F` (configuration not stated): the Potency entry in test [1] and in test [2] was “inactive” in each case.
Consider `O=C(NCc1ccncc1)C12C[C@H]3C[C@@H](C1)CC(c1ccc(Cl)cc1)(C3)C2`, for which the Potency result in test [1] and in test [2] was “inactive” throughout.
Turning to `Cc1ccccc1C(C(=O)NC1CCCCC1)N(C(=O)Cn1ccnc1C)c1cccc(F)c1` (configuration not stated), the Potency entry in test [1] and in test [2] was “inactive” throughout.
As for `OC[C@H]1O[C@@H](Oc2cc(O)cc(C=Cc3ccc(O)cc3)c2)[C@H](O)[C@@H](O)[C@H]1O`, the Potency result in test [1] and in test [2] was “inactive” in each case.
`N#CC(=C(N)Sc1ccccc1N)C(C#N)=C(N)Sc1ccccc1N`: the Potency entry in test [1] and in test [2] was “inactive” each time.
Regarding `CC(C)=CC[C@@H](O)C1=CC(=O)c2c(O)ccc(O)c2C1=O`, the Potency result in test [1] and in test [2] was “inactive” in each case.
`CCN(CC)CCNC(=O)c1ccc(N)cc1`: the Potency result in test [1], in test [2], in test [3], in test [4] and in test [5] was “inactive” in each case.
Consider `CC[C@@]1(O)C[C@H](O[C@H]2C[C@H](N(C)C)[C@H](O[C@H]3C[C@H](O)[C@H](O[C@H]4CCC(=O)[C@H](C)O4)[C@H](C)O3)[C@H](C)O2)c2c(cc3c(c2O)C(=O)c2c(O)cccc2C3=O)[C@@H]1C(=O)OC`, for which the Potency entry in test [1] and in test [2] was “inactive” in each case.
As for `C[C@@H](O)[C@H]1C(=O)N2C(C(=O)O)=C(S[C@@H]3CN[C@H](C(=O)N(C)C)C3)[C@H](C)[C@H]12`, the Potency result in test [1], in test [2], in test [3], in test [4] and in test [5] was “inactive” each time.
Take `O=C(CCc1ccc(O)cc1)c1c(O)cc(O)cc1O[C@@H]1O[C@H](CO)[C@H](O)[C@H](O)[C@H]1O`: the Potency entry in test [1] and in test [2] was “inactive” in each case.
Take `CN1C[C@H]2c3ccccc3Oc3ccc(Cl)cc3[C@@H]2C1`: the Potency entry in test [1], in test [2] and in test [5] was “inactive” in each case. Besides, the values for the Potency in test [3] and in test [4] were 11.2 µM (active) and 0.0062 µM (active), respectively.
For `CC(=NNC(=S)N1CCC1)c1ccccn1`, the Potency result in test [1] and in test [2] was “inactive” throughout.
Consider `NS(=O)(=O)c1ccc(NC2=CC(=O)c3ccccc3C2=O)cc1`, for which the Potency entry in test [1] and in test [2] was “inactive” in each case.
Regarding `C=C1C(=O)OC(CCCCCCCC)C1C(=O)O` (configuration not stated), the Potency entry in test [1] and in test [2] was “inactive” each time.
On to `CC1(C)CCC[C@@]2(C)[C@@H]1CC[C@@]1(C)OC(=O)C[C@H]21`, for which the Potency entry in test [1] and in test [2] was “inactive” throughout.
Take `CC=CC[C@@H](C)C(=O)[C@H]1C(=O)N[C@@H](C(C)C)C(=O)N(C)CC(=O)N(C)[C@@H](CC(C)C)C(=O)N[C@@H](C(C)C)C(=O)N(C)[C@@H](CC(C)C)C(=O)N[C@@H](C)C(=O)N[C@H](C)C(=O)N(C)[C@@H](CC(C)C)C(=O)N(C)[C@@H](CC(C)C)C(=O)N(C)[C@@H](C(C)C)C(=O)N1C`: the Potency entry in test [1] and in test [2] was “inactive” in each case.
As to `CC(=O)N[C@@H](CS)C(=O)O`, the Potency result in test [1], in test [2], in test [3], in test [4] and in test [5] was “inactive” each time.
As to `Cc1c(NC(=O)c2ccc(C(C)(C)C)cc2)cccc1-c1cn(C)c(=O)c(Nc2ccc(C(=O)N3CCOCC3)cc2)n1`, the Potency entry in test [1], in test [2] and in test [4] was “inactive” throughout. Also, the Potency in test [5] was 2.13 µM (active).
`NC(N)=Nc1nc(CSCC/C(N)=N/S(N)(=O)=O)cs1`: the Potency result in test [1], in test [2], in test [3] and in test [5] was “inactive” throughout.
Take `c1ccc2c(-c3cnn4cc(-c5ccc(N6CCNCC6)cc5)cnc34)ccnc2c1`: the Potency entry in test [1], in test [2], in test [4] and in test [5] was “inactive” throughout.
As for `O=C(O)CCC1CCC(c2cc(F)ccc2F)(S(=O)(=O)c2ccc(Cl)cc2)CC1` (configuration not stated), the Potency result in test [1], in test [2] and in test [4] was “inactive” throughout.
On to `CC1(C)Cc2c(sc(NC(=S)NC(=O)c3ccccc3)c2C(=O)O)CO1`, for which the Potency result in test [1], in test [2] and in test [4] was “inactive” throughout. Also, in test [5], the Potency is 19 µM (active).
For `O=C(NC1CCOCC1)c1ccc(-c2cc(-c3cn[nH]c3-c3ccccn3)ccn2)cc1`, the Potency result in test [1], in test [2] and in test [4] was “inactive” in each case.
Consider `COC1CCC(N(C(=O)C2CCC(C)CC2)c2cc(C3=CCCCC3)sc2C(=O)O)CC1` (configuration not stated), for which the Potency result in test [1], in test [2] and in test [4] was “inactive” throughout.
For `CCCCCNC(=O)N1CCC(CN(Cc2ccc(Cl)cc2)Cc2ccc([N+](=O)[O-])s2)C1` (configuration not stated), the Potency entry in test [1] and in test [2] was “inactive” in each case. For the same compound, the Potency was 2.39 µM (active) in test [4] and 2.68 µM (active) in test [5].
Take `CCn1c(C(=O)N(C2CC2)C2CC2)cc2c3c(ncn3C)c(Nc3cc(C)n(C)n3)nc21`: the Potency entry in test [1], in test [2] and in test [4] was “inactive” in each case. The Potency in test [5] was 7.56 µM (active).
For the compound `CC(C)(C)c1cc(C(=O)O)c(NC(=O)Nc2ccc3[nH]ncc3c2)s1`, the Potency result in test [1] and in test [2] was “inactive” in each case. For the same compound, the Potency in test [4] was 3.38 µM (active); in test [5] it was 0.477 µM (active).
For `CCN1CCC[C@H]1CNC(=O)c1cc(S(N)(=O)=O)ccc1OC`, the Potency entry in test [1], in test [2], in test [3], in test [4] and in test [5] was “inactive” each time.
On to `Cc1ccn(-c2ccc(-c3ncco3)cc2)c(=O)c1-c1ccc2nc(N)ncc2c1`, for which the Potency entry in test [1] and in test [2] was “inactive” in each case. Moreover, the Potency in test [4] is 16.9 µM (active).
As to `CC[C@]1(O)C[C@@H]2CN(CCc3c([nH]c4ccccc34)[C@@](C(=O)OC)(c3cc4c(cc3OC)N(C)[C@H]3[C@@](O)(C(=O)OC)[C@H](OC(C)=O)[C@]5(CC)C=CCN6CC[C@]43[C@@H]65)C2)C1`, the Potency result in test [1], in test [2], in test [3] and in test [5] was “inactive” throughout.
